Measurements as given in PMC9911399, “Two distinct binding modes provide the RNA-binding protein RbFox with extraordinary sequence specificity”.
Where a chain is given by its changes, count along the chain named. Over roughly 16,000 sequences, “ka relative to ugcaugu” has its median near 0.0091; the highest 2% begin near 0.032. What follows is part of a selection rich in the highest values, with near analogues and random picks from the rest.

T1: RBFOX1 RRM (Homo sapiens, UniProt Q9NWB1 109-208)
T1 sequence: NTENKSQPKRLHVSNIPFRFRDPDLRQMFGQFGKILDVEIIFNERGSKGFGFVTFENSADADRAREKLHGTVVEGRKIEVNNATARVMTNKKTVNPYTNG

B1: CGCAUAC (DNA:RNA)
RNA: GGGAGACCGGAAUUCAGAUUGUCCCGCAUACUUAAAUCCCGUCGUAGCCACCA
DNA 1: CAATCTGAATTCCGGTCTCCC
DNA 2: TGGTGGCTACGACGGGATT
B2: AUGCGCC (DNA:RNA)
RNA: B1 RNA with C25A, G26U, C27G, A28C, U29G, A30C
DNA 1: CAATCTGAATTCCGGTCTCCC
DNA 2: TGGTGGCTACGACGGGATT
B3: AACACCC (DNA:RNA)
RNA: B1 RNA with C25A, G26A, U29C, A30C
DNA 1: CAATCTGAATTCCGGTCTCCC
DNA 2: TGGTGGCTACGACGGGATT
B4: AAUUUUC (DNA:RNA)
RNA: B1 RNA with C25A, G26A, C27U, A28U, A30U
DNA 1: CAATCTGAATTCCGGTCTCCC
DNA 2: TGGTGGCTACGACGGGATT
B5: ACAGCCG (DNA:RNA)
RNA: GGGAGACCGGAAUUCAGAUUGUCCACAGCCGUUAAAUCCCGUCGUAGCCACCA
DNA 1: CAATCTGAATTCCGGTCTCCC
DNA 2: TGGTGGCTACGACGGGATT
B6: CUGGGCC (DNA:RNA)
RNA: B5 RNA with A25C, C26U, A27G, C29G, G31C
DNA 1: CAATCTGAATTCCGGTCTCCC
DNA 2: TGGTGGCTACGACGGGATT
B7: UGGGCCU (DNA:RNA)
RNA: B5 RNA with A25U, C26G, A27G, G31U
DNA 1: CAATCTGAATTCCGGTCTCCC
DNA 2: TGGTGGCTACGACGGGATT
B8: UGGGCCG (DNA:RNA)
RNA: B5 RNA with A25U, C26G, A27G
DNA 1: CAATCTGAATTCCGGTCTCCC
DNA 2: TGGTGGCTACGACGGGATT
B9: UGGCCGU (DNA:RNA)
RNA: B5 RNA with A25U, C26G, A27G, G28C, C30G, G31U
DNA 1: CAATCTGAATTCCGGTCTCCC
DNA 2: TGGTGGCTACGACGGGATT
B10: UGGGCCC (DNA:RNA)
RNA: B5 RNA with A25U, C26G, A27G, G31C
DNA 1: CAATCTGAATTCCGGTCTCCC
DNA 2: TGGTGGCTACGACGGGATT
B11: UGGGGCC (DNA:RNA)
RNA: B5 RNA with A25U, C26G, A27G, C29G, G31C
DNA 1: CAATCTGAATTCCGGTCTCCC
DNA 2: TGGTGGCTACGACGGGATT
B12: GACUUCU (DNA:RNA)
RNA: B1 RNA with C25G, G26A, A28U, A30C, C31U
DNA 1: CAATCTGAATTCCGGTCTCCC
DNA 2: TGGTGGCTACGACGGGATT
B13: UCCAGUC (DNA:RNA)
RNA: B1 RNA with C25U, G26C, U29G, A30U
DNA 1: CAATCTGAATTCCGGTCTCCC
DNA 2: TGGTGGCTACGACGGGATT
B14: AUGUCGU (DNA:RNA)
RNA: B5 RNA with C26U, A27G, G28U, C30G, G31U
DNA 1: CAATCTGAATTCCGGTCTCCC
DNA 2: TGGTGGCTACGACGGGATT
B15: ACCGGCA (DNA:RNA)
RNA: B5 RNA with A27C, C29G, G31A
DNA 1: CAATCTGAATTCCGGTCTCCC
DNA 2: TGGTGGCTACGACGGGATT
B16: GGCAUUG (DNA:RNA)
RNA: B1 RNA with C25G, A30U, C31G
DNA 1: CAATCTGAATTCCGGTCTCCC
DNA 2: TGGTGGCTACGACGGGATT
B17: GGCAUGU (DNA:RNA)
RNA: B1 RNA with C25G, A30G, C31U
DNA 1: CAATCTGAATTCCGGTCTCCC
DNA 2: TGGTGGCTACGACGGGATT
B18: UGGCAUA (DNA:RNA)
RNA: B1 RNA with C25U, C27G, A28C, U29A, A30U, C31A
DNA 1: CAATCTGAATTCCGGTCTCCC
DNA 2: TGGTGGCTACGACGGGATT
B19: UGGCAUC (DNA:RNA)
RNA: B1 RNA with C25U, C27G, A28C, U29A, A30U
DNA 1: CAATCTGAATTCCGGTCTCCC
DNA 2: TGGTGGCTACGACGGGATT
B20: GUCAUGU (DNA:RNA)
RNA: B1 RNA with C25G, G26U, A30G, C31U
DNA 1: CAATCTGAATTCCGGTCTCCC
DNA 2: TGGTGGCTACGACGGGATT
B21: AGGCAUG (DNA:RNA)
RNA: B5 RNA with C26G, A27G, G28C, C29A, C30U
DNA 1: CAATCTGAATTCCGGTCTCCC
DNA 2: TGGTGGCTACGACGGGATT
B22: AGGCAUC (DNA:RNA)
RNA: B1 RNA with C25A, C27G, A28C, U29A, A30U
DNA 1: CAATCTGAATTCCGGTCTCCC
DNA 2: TGGTGGCTACGACGGGATT
B23: UGGCAUG (DNA:RNA)
RNA: B5 RNA with A25U, C26G, A27G, G28C, C29A, C30U
DNA 1: CAATCTGAATTCCGGTCTCCC
DNA 2: TGGTGGCTACGACGGGATT
B24: CGGCAUG (DNA:RNA)
RNA: B1 RNA with C27G, A28C, U29A, A30U, C31G
DNA 1: CAATCTGAATTCCGGTCTCCC
DNA 2: TGGTGGCTACGACGGGATT
B25: AGGCAUA (DNA:RNA)
RNA: B5 RNA with C26G, A27G, G28C, C29A, C30U, G31A
DNA 1: CAATCTGAATTCCGGTCTCCC
DNA 2: TGGTGGCTACGACGGGATT
B26: GUGCGUA (DNA:RNA)
RNA: GGGAGACCGGAAUUCAGAUUGUCCGUGCGUAUUAAAUCCCGUCGUAGCCACCA
DNA 1: CAATCTGAATTCCGGTCTCCC
DNA 2: TGGTGGCTACGACGGGATT
B27: CGUGGAA (DNA:RNA)
RNA: B1 RNA with C27U, A28G, U29G, C31A
DNA 1: CAATCTGAATTCCGGTCTCCC
DNA 2: TGGTGGCTACGACGGGATT
B28: CCCGACG (DNA:RNA)
RNA: B5 RNA with A25C, A27C, C29A
DNA 1: CAATCTGAATTCCGGTCTCCC
DNA 2: TGGTGGCTACGACGGGATT
B29: CGAGUCG (DNA:RNA)
RNA: B5 RNA with A25C, C26G, C29U
DNA 1: CAATCTGAATTCCGGTCTCCC
DNA 2: TGGTGGCTACGACGGGATT
B30: UCGCCGA (DNA:RNA)
RNA: B26 RNA with G25U, U26C, G29C, U30G
DNA 1: CAATCTGAATTCCGGTCTCCC
DNA 2: TGGTGGCTACGACGGGATT
B31: AAGUACG (DNA:RNA)
RNA: B5 RNA with C26A, A27G, G28U, C29A
DNA 1: CAATCTGAATTCCGGTCTCCC
DNA 2: TGGTGGCTACGACGGGATT

biological target: T1, RBFOX1 RRM; assay: EMSA; HiTS-Eq, 1 nM pool, 10 min; buffer printed only for the single-RNA assays: 10 mM Tris pH 7.5, 150 mM NaCl, 3.4 mM EDTA, 0.001% NP-40, 30 C; conditions: tags: His6 N-terminal (pET28a); label: 5' 32P
Method in brief: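 Purified RbFox RRM (wild type or mutant) was equilibrated for 10 min in 50 µL with 1 nM of a 5′-radiolabelled pool of RNA with 7 randomized nucleotides, its flanks annealed to DNA oligonucleotides, across increasing protein concentrations. Free RNA was separated by 8% native PAGE, excised, reverse-transcribed, PCR-barcoded and sequenced on an Illumina HiSeq 2500. Relative association constants came from read-count changes of each variant against the control reaction, normalised to the cognate motif.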

| Binder | binding signal |
| --- | --- |
| B1 | 0.0068 KA relative to UGCAUGU |
| B2 | 0.0101 KA relative to UGCAUGU |
| B3 | 0.000265 KA relative to UGCAUGU |
| B4 | 0.00788 KA relative to UGCAUGU |
| B5 | 0.00101 KA relative to UGCAUGU |
| B6 | 0.0274 KA relative to UGCAUGU |
| B7 | 0.0237 KA relative to UGCAUGU |
| B8 | 0.0335 KA relative to UGCAUGU |
| B9 | 0.023 KA relative to UGCAUGU |
| B10 | 0.0266 KA relative to UGCAUGU |
| B11 | 0.0345 KA relative to UGCAUGU |
| B12 | 0.0118 KA relative to UGCAUGU |
| B13 | 0.00851 KA relative to UGCAUGU |
| B14 | 0.0142 KA relative to UGCAUGU |
| B15 | 0.00809 KA relative to UGCAUGU |
| B16 | 0.0108 KA relative to UGCAUGU |

| Binder | binding signal |
| --- | --- |
| B17 | 0.426 KA relative to UGCAUGU |
| B18 | 0.0137 KA relative to UGCAUGU |
| B19 | 0.0211 KA relative to UGCAUGU |
| B20 | 0.0129 KA relative to UGCAUGU |
| B21 | 0.662 KA relative to UGCAUGU |
| B22 | 0.0123 KA relative to UGCAUGU |
| B23 | 0.696 KA relative to UGCAUGU |
| B24 | 0.573 KA relative to UGCAUGU |
| B25 | 0.00927 KA relative to UGCAUGU |
| B26 | 0.0121 KA relative to UGCAUGU |
| B27 | 0.0142 KA relative to UGCAUGU |
| B28 | 0.0192 KA relative to UGCAUGU |
| B29 | 0.0112 KA relative to UGCAUGU |
| B30 | 0.0122 KA relative to UGCAUGU |
| B31 | 0.0114 KA relative to UGCAUGU |
